The supplement of paper PMC8728848
The entries come from a sample that favours the strongest signals as a whole.

What was measured:
Test in all cases: glycan array binding signal (z-score within array); higher = stronger binding
Settings in all cases: glycan notation: IUPAC condensed, linker removed
Fuc(a1-2)Gal = molecular target: Fuc(a1-2)Gal
How it was run: (§1)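 From the Consortium for Functional Glycomics database, 3228 arrays were curated, keeping only those whose protein sequence was available. Binding is given as a within-array Z-score averaged across arrays sharing a protein sequence and across linkers. Negative Z-scores can be read as non-binding.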

[1] = molecular target: Fuc(a1-2)Gal(b1-3)GlcNAc(b1-2)Man(a1-3)[Fuc(a1-2)Gal(b1-3)GlcNAc(b1-2)Man(a1-6)]Man(b1-4)GlcNAc(b1-4)GlcNAc
How it was run: as §1

[2] = molecular target: Fuc(a1-2)Gal(b1-3)GlcNAc(b1-3)[Neu5Ac(a2-6)Gal(b1-4)GlcNAc(b1-6)]Gal(b1-4)Glc
How it was run: as §1

Fuc(a1-2)Gal(b1-4)Glc = molecular target: Fuc(a1-2)Gal(b1-4)Glc
How it was run: as §1

[3] = molecular target: Fuc(a1-2)Gal(b1-4)GlcNAc(b1-2)Man
How it was run: as §1

[4] = molecular target: Fuc(a1-2)[Gal(a1-3)]Gal(b1-4)GlcNAc
How it was run: as §1

[5] = molecular target: Fuc(a1-2)[Gal(a1-3)]Gal(b1-4)GlcNAc(b1-2)Man(a1-3)[Fuc(a1-2)[Gal(a1-3)]Gal(b1-4)GlcNAc(b1-2)Man(a1-6)]Man(b1-4)GlcNAc(b1-4)GlcNAc
How it was run: as §1

[6] = molecular target: Fuc(a1-2)[Gal(a1-3)]Gal(b1-4)[Fuc(a1-3)]GlcNAc
How it was run: as §1

[7] = molecular target: Fuc(a1-2)[GalNAc(a1-3)]Gal(b1-3)GlcNAc(b1-6)GalNAc
How it was run: as §1

[8] = molecular target: Fuc(a1-3)[Gal(b1-4)]GlcNAc(b1-6)GalNAc
How it was run: as §1

[9] = molecular target: Gal(a1-3)Gal(b1-3)[Fuc(a1-4)]GlcNAc(b1-2)Man(a1-3)[Gal(a1-3)Gal(b1-3)[Fuc(a1-4)]GlcNAc(b1-2)Man(a1-6)]Man(b1-4)GlcNAc(b1-4)GlcNAc
How it was run: as §1

[10] = molecular target: Gal(a1-3)Gal(b1-4)GlcNAc(b1-2)Man
How it was run: as §1

Gal(a1-3)GalNAc = molecular target: Gal(a1-3)GalNAc
How it was run: as §1

Gal(b1-2)Gal = molecular target: Gal(b1-2)Gal
How it was run: as §1

[11] = molecular target: Gal(b1-3)GlcNAc(b1-6)Gal(b1-4)GlcNAc
How it was run: as §1

[12] = molecular target: Gal(b1-4)GlcNAc(b1-2)Man(a1-3)[Man(a1-6)]Man(b1-4)GlcNAc(b1-4)GlcNAc
How it was run: as §1

[13] = molecular target: Gal(b1-4)GlcNAc(b1-3)Gal(b1-3)GalNAc
How it was run: as §1

[14] = molecular target: Gal(b1-4)GlcNAc(b1-3)Gal(b1-4)GlcNAc(b1-2)[Gal(b1-4)GlcNAc(b1-3)Gal(b1-4)GlcNAc(b1-6)]Man(a1-6)[Gal(b1-4)GlcNAc(b1-3)Gal(b1-4)GlcNAc(b1-2)Man(a1-3)]Man(b1-4)GlcNAc(b1-4)[Fuc(a1-6)]GlcNAc
How it was run: as §1

[15] = molecular target: Gal(b1-4)GlcNAc(b1-3)Gal(b1-4)GlcNAc(b1-3)Gal(b1-4)GlcNAc(b1-3)Gal(b1-4)GlcNAc(b1-2)Man(a1-3)[Gal(b1-4)GlcNAc(b1-3)Gal(b1-4)GlcNAc(b1-3)Gal(b1-4)GlcNAc(b1-3)Gal(b1-4)GlcNAc(b1-2)Man(a1-6)]Man(b1-4)GlcNAc(b1-4)[Fuc(a1-6)]GlcNAc
How it was run: as §1

[16] = molecular target: Gal(b1-4)GlcNAc(b1-3)Gal(b1-4)GlcNAc(b1-3)Gal(b1-4)GlcNAc(b1-3)Gal(b1-4)GlcNAc(b1-3)Gal(b1-4)GlcNAc(b1-2)Man(a1-3)[Gal(b1-4)GlcNAc(b1-3)Gal(b1-4)GlcNAc(b1-3)Gal(b1-4)GlcNAc(b1-3)Gal(b1-4)GlcNAc(b1-3)Gal(b1-4)GlcNAc(b1-2)Man(a1-6)]Man(b1-4)GlcNAc(b1-4)[Fuc(a1-6)]GlcNAc
How it was run: as §1

[17] = molecular target: Gal(b1-4)GlcNAc(b1-3)[GlcNAc(b1-6)]Gal(b1-4)GlcNAc
How it was run: as §1

Gal6S(b1-4)Glc6S = molecular target: Gal6S(b1-4)Glc6S
How it was run: as §1

[18] = molecular target: GalNAc(b1-4)GlcNAc(b1-3)GalNAc(b1-4)GlcNAc
How it was run: as §1

[19] = molecular target: GlcNAc(a1-3)Gal(b1-4)GlcNAc
How it was run: as §1

[20] = molecular target: GlcNAc(a1-6)Gal(b1-4)GlcNAc
How it was run: as §1

[21] = molecular target: GlcNAc(b1-2)[GlcNAc(b1-6)]Man(a1-6)[GlcNAc(b1-2)Man(a1-3)]Man(b1-4)GlcNAc(b1-4)GlcNAc
How it was run: as §1

[22] = molecular target: GlcNAc(b1-3)Gal(b1-4)GlcNAc(b1-2)Man(a1-3)[GlcNAc(b1-3)Gal(b1-4)GlcNAc(b1-2)Man(a1-6)]Man(b1-4)GlcNAc(b1-4)[Fuc(a1-6)]GlcNAc
How it was run: as §1

GlcNAc(b1-3)GalNAc = molecular target: GlcNAc(b1-3)GalNAc
How it was run: as §1

[23] = molecular target: Kdn(a2-3)Gal(b1-4)[Fuc(a1-3)]GlcNAc
How it was run: as §1

[24] = molecular target: Neu5Ac(a2-3)Gal(b1-3)GlcNAc
How it was run: as §1

[25] = molecular target: Neu5Ac(a2-3)Gal(b1-3)GlcNAc(b1-2)Man
How it was run: as §1

[26] = molecular target: Neu5Ac(a2-3)Gal(b1-4)GlcNAc(b1-2)[Neu5Ac(a2-3)Gal(b1-4)GlcNAc(b1-6)]Man(a1-6)[Neu5Ac(a2-3)Gal(b1-4)GlcNAc(b1-2)Man(a1-3)][GlcNAc(b1-4)]Man(b1-4)GlcNAc(b1-4)GlcNAc
How it was run: as §1

[27] = molecular target: Neu5Ac(a2-3)Gal(b1-4)GlcNAc(b1-3)Gal(b1-4)GlcNAc(b1-3)Gal(b1-4)GlcNAc(b1-2)Man(a1-3)[Neu5Ac(a2-3)Gal(b1-4)GlcNAc(b1-3)Gal(b1-4)GlcNAc(b1-3)Gal(b1-4)GlcNAc(b1-2)Man(a1-6)]GalNAc
How it was run: as §1

[28] = molecular target: Neu5Ac(a2-3)Gal(b1-4)[Fuc(a1-3)]GlcNAc6S
How it was run: as §1

[29] = molecular target: Neu5Ac(a2-6)Gal(b1-4)GlcNAc(b1-2)Man(a1-3)[Neu5Ac(a2-3)Gal(b1-4)GlcNAc(b1-2)Man(a1-6)]Man(b1-4)GlcNAc(b1-4)GlcNAc
How it was run: as §1

Neu5Ac(a2-8)Neu5Ac = molecular target: Neu5Ac(a2-8)Neu5Ac
How it was run: as §1

[30] = molecular target: Neu5Ac(a2-8)Neu5Ac(a2-3)Gal(b1-4)Glc
How it was run: as §1

Neu5Ac(b2-6)GalNAc = molecular target: Neu5Ac(b2-6)GalNAc
How it was run: as §1

Neu5Gc(a2-6)GalNAc = molecular target: Neu5Gc(a2-6)GalNAc
How it was run: as §1

B1: Loc1 (Escherichia coli) (protein)
chain: APCALTNVGEQRGTYILKPLSMKGNLTAEKIENTGNIIECTDLQETTNAIKVHFLTQNALKFKVGSRHYIINFPFEYDGKKIELPGKSSYNLEEMLSAINFTIPYSIASVSDSSNTADIFPGTPFPLLFEIEVSSCTGNNTNCNSVRFNYNLNTILQVNLMTHHHHHH
glycan array binding signal (z-score) (Fuc(a1-2)Gal): 0.363 | glycan array binding signal (z-score) [1]: -1.09 | glycan array binding signal (z-score) [2]: -0.102 | glycan array binding signal (z-score) (Fuc(a1-2)Gal(b1-4)Glc): -0.622 | glycan array binding signal (z-score) [3]: -0.607 | glycan array binding signal (z-score) [4]: 2 | glycan array binding signal (z-score) [5]: 1.97 | glycan array binding signal (z-score) [6]: -0.548 | glycan array binding signal (z-score) [7]: -0.51 | glycan array binding signal (z-score) [8]: 3.45 | glycan array binding signal (z-score) [9]: -0.81 | glycan array binding signal (z-score) [10]: 0.198 | glycan array binding signal (z-score) (Gal(a1-3)GalNAc): 7.25 | glycan array binding signal (z-score) (Gal(b1-2)Gal): 1.18 | glycan array binding signal (z-score) [11]: 0.216 | glycan array binding signal (z-score) [12]: -0.747 | glycan array binding signal (z-score) [13]: 0.355 | glycan array binding signal (z-score) [14]: 2.29 | glycan array binding signal (z-score) [15]: 2.43 | glycan array binding signal (z-score) [16]: 1.98 | glycan array binding signal (z-score) [17]: -0.48 | glycan array binding signal (z-score) (Gal6S(b1-4)Glc6S): 0.298 | glycan array binding signal (z-score) [18]: 0.68 | glycan array binding signal (z-score) [19]: -0.527 | glycan array binding signal (z-score) [20]: 2.41 | glycan array binding signal (z-score) [21]: 3.01 | glycan array binding signal (z-score) [22]: 0.259 | glycan array binding signal (z-score) (GlcNAc(b1-3)GalNAc): -0.454 | glycan array binding signal (z-score) [23]: -0.405 | glycan array binding signal (z-score) [24]: -0.838 | glycan array binding signal (z-score) [25]: -0.478 | glycan array binding signal (z-score) [26]: -0.322 | glycan array binding signal (z-score) [27]: 2.75 | glycan array binding signal (z-score) [28]: 0.57 | glycan array binding signal (z-score) [29]: 0.21 | glycan array binding signal (z-score) (Neu5Ac(a2-8)Neu5Ac): 0.04 | glycan array binding signal (z-score) [30]: 8.5 | glycan array binding signal (z-score) (Neu5Ac(b2-6)GalNAc): -0.643 | glycan array binding signal (z-score) (Neu5Gc(a2-6)GalNAc): 0.381
